The values that follow come from PubChem BioAssay (NCI).

Holding throughout (test): NCI-60 one-dose screen, 48 h (100 = growth as untreated, 0 = no growth, -100 = all killed)
The subject of one assay is HCT-15 colon. Conditions: 10 µM unless noted.
The subject of a further assay is HT29 colon. Conditions: 10 µM unless noted.
The test system of a further assay is SNB-75 CNS. Conditions: 10 µM unless noted.
The next assay deals with SNB-19 CNS. The following applies: 10 µM unless noted.
A further assay deals with U251 CNS. The following applies: 10 µM unless noted.
The subject of the next assay is PC-3 prostate. Conditions: 10 µM unless noted.
The next assay concerns SK-MEL-5 melanoma. The following applies: 10 µM unless noted.
In another assay the test system is UACC-62 melanoma. Conditions: 10 µM unless noted.
In the next assay the test system is LOX IMVI melanoma. The following applies: 10 µM unless noted.
The subject of the next assay is SK-MEL-28 melanoma. The following applies: 10 µM unless noted.
The subject of the next assay is SK-MEL-2 melanoma. The following applies: 10 µM unless noted.
Another assay relates to EKVX NSCLC. Conditions: 10 µM.
The test system of another assay is SN12C renal. The following applies: 10 µM unless noted.
For the next assay, the system named is UO-31 renal. The following applies: 10 µM unless noted.
The subject of another assay is TK-10 renal. Conditions: 10 µM unless noted.
The next assay concerns ACHN renal. The following applies: 10 µM unless noted.
Another assay relates to CAKI-1 renal. The following applies: 10 µM unless noted.
A further assay deals with A498 renal. The following applies: 10 µM unless noted.
The next assay deals with CCRF-CEM leukemia. The following applies: 10 µM.
Another assay concerns MOLT-4 leukemia. The following applies: 10 µM unless noted.

The panel holds about 83,000 compounds, 20% with a hit somewhere; the sample as a whole holds those more often.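 In brief: 96-well plates, 48 h treatment, single concentration, percent growth endpoint.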 A number with no mark means an inactive call. The source made the active and inactive calls. How the source made its calls: active means growth percent below 10; inactive means the rest.

For the molecule `CCOC(=O)c1c2c(cn1Cc1ccccc1)-c1oncc1CC2`, the growth in the assay on HCT-15 colon was 105%; in the assay with HT29 colon, 111%; with SNB-75 CNS it was 84%; with SNB-19 CNS, 84.9%; in the assay on U251 CNS, 72.7%; with PC-3 prostate, 97.3%. The growth is 102% in the assay with SK-MEL-5 melanoma; 91.9% with UACC-62 melanoma; 98.9% with LOX IMVI melanoma; 108% in the assay on SK-MEL-28 melanoma; 115% in the assay with SK-MEL-2 melanoma; 91.3% in the assay with EKVX NSCLC. Further, the growth is 76.1% with SN12C renal; 48.7% in the assay with UO-31 renal; 77.4% with TK-10 renal; 94.1% in the assay with ACHN renal; 82.8% in the assay on CAKI-1 renal; 50.5% with A498 renal. In addition, the growth in the assay with CCRF-CEM leukemia is 96%; with MOLT-4 leukemia it was 100%.

Consider `CC(C)OC(=O)c1ccc2n1CCCc1cnc(Nc3ccccc3)nc1-2`, for which the growth in the assay on HCT-15 colon is 43.7%; with HT29 colon, 72.5%; in the assay on SNB-75 CNS, 98.6%; with SNB-19 CNS, 89%; in the assay on U251 CNS, 76.4%; in the assay on PC-3 prostate, 75.7%. Moreover, the growth with SK-MEL-5 melanoma was 61.1%; in the assay on UACC-62 melanoma, 64.7%; in the assay on LOX IMVI melanoma, 78.7%; with SK-MEL-28 melanoma, 92.9%; in the assay with SK-MEL-2 melanoma, 66.3%; with EKVX NSCLC, 57.6%. In addition, the growth in the assay on SN12C renal was 81.7%; in the assay with UO-31 renal it was 64.2%; with TK-10 renal, 85.3%; in the assay on ACHN renal, 74.8%; with CAKI-1 renal, 65.6%; in the assay on A498 renal it was 63.5%. In addition, the values for the growth in the assay with CCRF-CEM leukemia and in the assay with MOLT-4 leukemia were 72.3% and 73.8%, respectively.

Consider `C/C(CCC(=O)O)=N/Nc1ccc([N+](=O)[O-])cc1`, for which the growth with HCT-15 colon is 34.5%; with HT29 colon, 86.1%; in the assay with SNB-75 CNS, 101%; in the assay on SNB-19 CNS, 94.4%; with U251 CNS, 75.7%; in the assay with PC-3 prostate, 65.1%. The growth in the assay with SK-MEL-5 melanoma is 46.3%; in the assay on UACC-62 melanoma, 23%; in the assay on LOX IMVI melanoma, 23.9%; with SK-MEL-28 melanoma, 104%; with SK-MEL-2 melanoma, 26.9%; in the assay with EKVX NSCLC, 63.1%. The growth is 77.1% in the assay on SN12C renal; 39% in the assay with UO-31 renal; 88.1% in the assay with TK-10 renal; 36.3% with ACHN renal; 25.7% in the assay with CAKI-1 renal; 75.8% in the assay with A498 renal. The growth in the assay with CCRF-CEM leukemia is 18.2%; with MOLT-4 leukemia, 37.3%.

For `COC(=O)Nc1nc2ccc(C(=O)c3ccccc3N(C)C3COC3)cc2[nH]1`, the growth with HCT-15 colon was 23.5%; with HT29 colon it was 9.07% (active); in the assay with SNB-75 CNS, 16.4%; in the assay on SNB-19 CNS, 37.8%; in the assay with U251 CNS, 21.4%; in the assay with PC-3 prostate, 23%. In addition, the growth is 22.6% with SK-MEL-5 melanoma; 27% with UACC-62 melanoma; 30.8% in the assay with LOX IMVI melanoma; 63.6% with SK-MEL-28 melanoma; 24.2% in the assay on SK-MEL-2 melanoma; 53.6% in the assay on EKVX NSCLC. The growth with SN12C renal was 44.1%; with UO-31 renal it was 39.9%; in the assay with TK-10 renal, 59.5%; in the assay with ACHN renal it was 40.5%; in the assay with CAKI-1 renal, 45.2%; in the assay with A498 renal it was 9.85% (active). Also, the growth was 8.11% (active) with CCRF-CEM leukemia and 30.3% in the assay with MOLT-4 leukemia.

Take `CC(=O)/C(=C/c1ccc(-c2ccccc2)cc1)C(=O)c1ccccc1`: the growth with HCT-15 colon was 66.9%; in the assay on HT29 colon, 70.2%; with SNB-75 CNS, 79.7%; in the assay with SNB-19 CNS, 82.3%; with U251 CNS it was 61%; in the assay with PC-3 prostate, 63.1%. Besides, the growth with SK-MEL-5 melanoma is 87.3%; in the assay on UACC-62 melanoma, 80.5%; with LOX IMVI melanoma it was 19.5%; with SK-MEL-28 melanoma it was 96.2%; in the assay on SK-MEL-2 melanoma, 99.1%; with EKVX NSCLC, 100%. Further, the growth with SN12C renal is 92.7%; in the assay on UO-31 renal, 76.3%; in the assay on TK-10 renal, 103%; with ACHN renal, 88.3%; in the assay on CAKI-1 renal, 91.3%; with A498 renal, 96.5%. Further, the figures for the growth with CCRF-CEM leukemia and in the assay with MOLT-4 leukemia were 38.6% and 5.31% (active), respectively.

For `Nc1cc(N)c2nc(-c3ccccc3)c(NCCc3ccc(Cl)c(Cl)c3)nc2c1`, the growth in the assay with HCT-15 colon is -87.7% (active); in the assay on HT29 colon, -36.3% (active); with SNB-75 CNS, -33.7% (active); with SNB-19 CNS, -69.4% (active); in the assay on U251 CNS, -100% (active); with PC-3 prostate, -90.5% (active). For the same molecule, the growth in the assay with SK-MEL-5 melanoma was -99.1% (active); in the assay on UACC-62 melanoma it was -91.7% (active); in the assay with LOX IMVI melanoma, -91.5% (active); in the assay on SK-MEL-28 melanoma, -79.3% (active); with SK-MEL-2 melanoma, -62.7% (active); in the assay with EKVX NSCLC, -100% (active). The growth in the assay with SN12C renal is -96.6% (active); in the assay with UO-31 renal it was -93% (active); with TK-10 renal, -92.5% (active); in the assay with ACHN renal, -100% (active); with CAKI-1 renal, -92.4% (active); with A498 renal, -34.4% (active). In addition, the growth in the assay with CCRF-CEM leukemia is -66.1% (active); with MOLT-4 leukemia it was -16.4% (active).

Regarding `CC1(c2ccc(Br)cc2)NC(=O)NC1=O` (stereo not drawn), the growth is 106% in the assay on HCT-15 colon; 106% in the assay with HT29 colon; 99.3% in the assay with SNB-75 CNS; 105% with SNB-19 CNS; 97.2% in the assay with U251 CNS; 103% in the assay with PC-3 prostate. For the same molecule, the growth in the assay on SK-MEL-5 melanoma is 104%; with UACC-62 melanoma it was 101%; in the assay with LOX IMVI melanoma it was 100%; in the assay with SK-MEL-28 melanoma, 112%; in the assay on SK-MEL-2 melanoma, 122%; with EKVX NSCLC, 109%. Also, the growth is 100% with SN12C renal; 94.9% with UO-31 renal; 106% in the assay with TK-10 renal; 104% with ACHN renal; 97.8% in the assay with CAKI-1 renal; 99.5% in the assay on A498 renal.

Consider `Cc1ccnc2c(NC(C)CCCN)cc(O)c(O)c12` (stereo not drawn), for which the growth is 121% in the assay with HCT-15 colon; 60% in the assay with HT29 colon; 105% with SNB-75 CNS; 102% in the assay on SNB-19 CNS; 83.1% in the assay with U251 CNS; 91.6% with PC-3 prostate. Moreover, the growth in the assay on SK-MEL-5 melanoma was 95.9%; in the assay on UACC-62 melanoma it was 105%; in the assay on LOX IMVI melanoma it was 60.7%; with SK-MEL-28 melanoma, 115%; in the assay with SK-MEL-2 melanoma it was 91.9%; with EKVX NSCLC, 93.8%. Also, the growth in the assay on SN12C renal is 27.2%; in the assay on UO-31 renal it was 83.7%; in the assay on TK-10 renal, 109%; in the assay with ACHN renal, 99.5%; in the assay with CAKI-1 renal it was 89.3%; with A498 renal, 93.5%. Besides, the growth with CCRF-CEM leukemia is 39.6%; in the assay with MOLT-4 leukemia, 54.1%.
